# A selection: hits, their analogues and other compounds. The true share with any hit is near 2%.
# PfHsp40 yeast: compounds rescuing yeast from Plasmodium falciparum HSP40 toxicity. growth rescue, % at 12.5 µM. S. cerevisiae expressing PfHsp40, growth rescue, ATP luminescence. actives 0.68% (n = 340,000); in the data active = growth rescue above about 28%, passing the limit was not always enough;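 note: yeast W303a lacking pdr1 and pdr3 grown in galactose medium; growth measured after three days at 30 °C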
# Y pestis TopoI: blocks Yersinia pestis topoisomerase I activity; Y. pestis Topo-I cleavage product accumulation, plate reader; activity, % at 10 µM; actives 0.064% (n = 360,000); in the data active = activity above about 50%, passing the limit was not always enough
# CCHFV vOTU inh: CCHFV vOTU protease inhibition. Pep-AMC fluorescence. inhibition, % at 11.5 µM. actives 0.55% (n = 370,000). AID 651958; in the data active = inhibition above about 30%
# PrPC surface inh: reduces human prion protein on the cell surface; cell surface PrPC, TR-FRET read-out; inhibition, % at 13.8 µM; P04156; AID 720596; actives 0.43% (n = 370,000); in the data active = inhibition above about 24%
# BJeLR viability: kills HRASV12-expressing BJeLR cells; AID 1554; BJeLR (HRASV12) viability, CellTiter-Glo ATP luminescence, 48 h; inhibition, % (concentration not given with the values); actives 0.17% (n = 300,000); in the data active = inhibition above about 50%
# PrP UTR inh: suppresses PrP 5' UTR mRNA reporter expression; actives 0.35% (n = 340,000); inhibition, % (test concentration not listed); cell-based PrP 5' UTR mRNA reporter, plate reader; AID 488862; in the data active = inhibition above about 52%
# PrPC TRFRET cf: cell surface PrPC inhibition, TR-FRET confirmation. shares compounds with PrPC surface inh. cell surface PrPC level. inhibition, % at 13.8 µM. actives 65% (n = 1,500). AID 743200; in the data active = inhibition above about 25%
# LD9 tox: LD9 cell cytotoxicity, PrPc inhibitor counter-screen. shares compounds with PrPC surface inh. LD9 cells cytotoxicity, luminescence viability. inhibition, % at 13.8 µM. actives 29% (n = 1,500); in the data active = inhibition above about 9.5%
# Hits are given with their value; 0 = inactive; - = no result shown.
SMILES,PfHsp40 yeast,Y pestis TopoI,CCHFV vOTU inh,PrPC surface inh,BJeLR viability,PrP UTR inh,PrPC TRFRET cf,LD9 tox
Cc1ccc(C2c3c(n[nH]c3C)C(=O)N2Cc2ccccc2)cc1 (stereo not given),-,-,0,0,-,-,-,-
CCCCc1c(-c2ccccc2OC)ncn1Cc1c(Cl)cccc1Cl,-,-,0,0,-,-,-,-
O=C(/C=C/c1ccccc1)Nc1cccc(C(=O)N2CCCCC2)c1,0,0,0,0,-,0,-,-
O=C(NN=Cc1ccc(O)cc1)c1cc(-c2ccc(Cl)cc2)n[nH]1,-,-,0,26,-,-,32,0
COC[C@@H](O)[C@H]1OCc2cc(OC)ccc2[C@@H]1/C=C/c1ccccc1,-,-,0,0,-,-,-,-
N#CC1=C2SCN(Cc3ccccc3)CN2C(=O)CC1c1cccs1 (stereo not given),0,0,0,27,0,0,56,0
Cc1cc2cc(CNC(=O)Nc3ccc(Cl)c(Cl)c3)ccc2n1C,0,0,0,32.7,0,0,0,0
O=c1cc(CNc2cc(C(F)(F)F)cc(C(F)(F)F)c2)nc2sccn12,0,0,0,28.6,0,0,0,0
CCOc1ccc(CC(=O)NCc2ccc3c(c2)cc(C)n3C)cc1,0,0,0,55.0,0,0,0,0
CC(=NCc1cccnc1)c1c(O)n(-c2ccc(C)cc2)c(=O)[nH]c1=O,0,0,0,85,0,0,65,0
Fc1cccc(Cn2ccc3ccc(-c4ccc5ccn(Cc6cccc(F)c6)c5c4)cc32)c1,-,-,0,0,-,-,-,-
Cn1c(=S)c2[nH]c(SCC3CCCO3)nc2n(C)c1=O (stereo not given),0,0,0,0,-,0,-,-
Cc1ccccc1CN1C(=O)CN(S(C)(=O)=O)CC1(C)C(=O)NCc1ccccc1 (stereo not given),-,-,0,25,-,-,0,0
COc1cccc(CNC(=O)C2CCC(CNc3c(N4CCC(C)CC4)c(=O)c3=O)CC2)c1 (stereo not given),0,0,0,0,0,0,-,-
COC(=O)[C@]12C[C@H](CC(=O)NCc3cccc4ccccc34)C(=O)N(Cc3ccccc3)C1=C[C@H](C(C)C)O[C@@H]2C1CC1,-,-,0,0,-,-,-,-
COc1ccc(Cl)cc1C(=O)Nc1cccc(-c2ccc3nncn3n2)c1,0,0,0,82.6,0,0,87.6,0
CCOc1ccc(CSC(=N)N)cc1,0,0,0,0,0,0,-,-
CC(=O)Nc1ccc2c3c(cccc13)CC2,0,0,0,0,0,0,-,-
Cc1cc(C)c(S(=O)(=O)NCc2cccnc2)c(C)c1,0,0,0,45.6,0,0,35.5,0
Cc1ccc(C)c(NC(=O)c2nnn(Cc3ccccc3)c2N)c1,0,0,0,27.4,0,0,0,0
CCN(CC)C(=O)CSc1nnc(-c2ccccn2)n1C,-,-,0,0,-,-,-,-
CCc1c(C(=O)O)[nH]c2ccc(Br)cc12,0,0,0,76.1,0,0,87.6,0
COC(=O)[C@H]1[C@@H](O)[C@@]2(O)c3c(OC)cc(OC)cc3O[C@@]2(c2ccc(OC)cc2)[C@@H]1c1ccc(F)cc1,-,-,0,83.1,-,-,90.9,20.2
O=C(Nc1ccc2c(c1)OCO2)c1cc(-c2ccc(O)cc2)on1,0,0,0,32.0,0,0,0,0
CC(=O)Oc1c(C(C)C)cc(N(C(C)=O)c2ccccc2)cc1C(C)C,0,0,0,36.2,0,0,29.0,0
COc1ccc(C(=O)NCc2ccc3c(c2)cc(C)n3C)cc1,0,0,0,66.0,0,0,0,0
CCn1c2ccccc2c2cc(C=Nn3c(-c4ccccc4C)n[nH]c3=S)ccc21,-,-,0,0,-,-,-,-
C/C(=N\NC(=O)c1cc(O)ccc1O)c1cccc(NC(=O)c2ccc(Cl)cc2)c1,0,0,0,0,0,0,-,-
COC(=O)[C@H](C)N(CCc1cn(Cc2ccccc2)nn1)S(=O)(=O)c1ccccc1Br,-,-,0,0,-,-,-,-
COc1cc(OC)cc(C(=O)NCc2ccc3c(c2)cc(C)n3C)c1,0,0,0,56.3,0,0,0,0
